Screening results as filed in PubChem.
AMA1-RON2 inh: inhibitors of Plasmodium falciparum AMA1-RON2 interaction | Potency, µM (highest dose often 58.2 µM), inactives show top-dose activity change, negative = inhibition, usual class: inhibitors | actives 0.2% (n = 360,000) | AID 720542 | AlphaScreen AMA1-biotinylated RON2 peptide binding;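 further: potency means the concentration at half of the fitted maximal effect; 0% = vehicle wells and -100% = peptide control; nearly all actives have a fitted effect of over 45% in size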
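AMA1 (3D7) with his tag at 25 nM final met compounds first, then biotinylated RON2 peptide at 25 nM; detection used donor plus acceptor beads, 10 µg/mL apiece, read by AlphaScreen after 30 min at room temperature.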
SARS PLP yeast: SARS-CoV PLP inhibition in yeast. actives 0.19% (n = 330,000). Potency, µM (highest dose often 32.9 µM), for inactives: at the highest dose activity, positive = growth rescue, most hits filed as activators. AID 485353. S. cerevisiae expressing SARS-CoV PLpro, growth rescue; calls by dose curve; further: potency means the concentration at half of the fitted maximal effect; 0% is about no effect; nearly all actives have a fitted effect of over 55% in size
Shiga toxin inh: blocks Shiga toxin action in Vero cells. AID 2315. Vero cells, Shiga toxin protein synthesis inhibition reporter. actives 9.2% (n = 290,000). inhibition, % at 38.7 µM; in the data active means inhibition mostly above about 28%, no sharp cut-off; inactive means mostly below about 43%; further: 0% is about no effect
Pf growth 96h: inhibits malaria parasite growth, 96 h; actives 6.9% (n = 320,000); Potency, µM (doses to about 28.7 µM), for the others: top-dose activity change, negative = inhibition, hits mostly inhibitors; P. falciparum luciferase reporter growth, 96 h; further: potency means the concentration at half of the fitted maximal effect; on the % scale 0 is the no-effect control and ±100 the full control effect
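Luminescence readout: decreased luciferase signal marks inhibited growth of reporter-expressing P. falciparum in infected red cells (2% hematocrit, 0.05% parasitemia final), exposed to compound two generations (96 h, 37 C, 5% CO2).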
CHX counter: counter-screen for Shiga toxin inhibitors: cycloheximide protein synthesis inhibition; max response, %; AID 2314; cell reporter, cycloheximide protein synthesis inhibition counterscreen; actives 12% (n = 300,000); in the data active means max response mostly above about 13%, no sharp cut-off; inactive means mostly below about 14%; further: read at 38.3 µM for the half of the compounds with a filed dose; 0% is about no effect
Pf growth 48h: inhibits P. falciparum growth in the first generation, 48 h | P. falciparum luciferase growth in erythrocytes, 48 h | Potency, µM (doses to about 28.7 µM), inactives show at the top dose activity change, negative = inhibition, most hits filed as inhibitors | actives 5.9% (n = 310,000); further: potency means the concentration at half of the fitted maximal effect; on the % scale 0 is the no-effect control and ±100 the full control effect
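Luciferase-expressing P. falciparum in infected erythrocytes (2% hematocrit, 0.1% parasitemia final) in RPMI 1640/0.5% Albumax were exposed to compound for 48 hours at 37 C, 5% CO2; growth read as luminescence.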
Active calls of the source: *; i = inactive; ? = inconclusive; nt = not tested or not shown; [ ] = another dose, or the depositor's remark. Hits are enriched below; roughly 19% of the tested compounds scored in any of these assays. Unless noted, the call rests on the fitted dose curve; in most records, active means well fitted curve in the direction sought with a large enough effect; inconclusive means small, poorly fitted or top-dose-only effect, or another doubt; inactive means no such curve, though single readings can be large; an effect the other way counts as inactive or inconclusive.

SMILES | AMA1-RON2 inh | SARS PLP yeast | Shiga toxin inh | Pf growth 96h | CHX counter | Pf growth 48h
Cc1ccc(C(=O)Nc2ccccc2C(N)=O)o1 | 12% | nt | 106* | nt | 37* | 73%
CCc1c(C)c2ccc(O)c(CN(C)C)c2oc1=O | 9% | -7% | 13 | nt | -3 | -19%
CCOC(=O)c1c(NC(C)=O)sc(/C(C)=N/Nc2ccc(C(=O)O)cc2)c1C | 2% | 2% | 59* | 22% | 70* | -7%
CCOC(=O)C1CCCN(C(=O)c2cc(C#N)cs2)CC1 (stereo unspecified) | -2% | nt | nt | nt | nt | nt
CC(OC(=O)C1CSC2(c3ccc(F)cc3)CCC(=O)N12)C(=O)NC(N)=O (stereo unspecified) | 1% | 2% | 0 | 4% | 5 | 8%
COc1cccc(-c2nc(NC3CCCC3)c3ccccc3n2)c1O | -9% | -10% | 7 | 9.3µM* | -1 | nt
CCC(CC(C)(C)O)C(=O)NNC(=S)Nc1ccccc1 (stereo unspecified) | 66% | 0% | 19 | ? | 8 | 33%
CCOC(=O)C1(CCc2ccccc2)CCN(C(=O)c2cnc(C)cn2)CC1 | 18% | -1% | 83* | 23% | 29* | -19%
Cc1cccc(OCC(=O)N/N=C/c2ccc(N(C)C)cc2)c1 | -13% | -1% | 26 | 9% | 0 | 13%
COc1ccc(/C=C2\SC(=S)N(C(C)C(=O)NC3C=CS(=O)(=O)C3)C2=O)cc1 (stereo unspecified) | 5% | -1% | 31* | 27% | 23* | 33%
Oc1cc(NCc2ccc(F)cc2)cc2cccnc12 | nt | 0% | nt | 1.9µM* | nt | 2.6µM*
Cc1ccc(SCCNC(=O)/C=C/c2cccc([N+](=O)[O-])c2)cc1 | -20% | -58% | -13 | 30% | -1 | 21%
COc1ccc(-c2oc(=O)c3cc(OC)c(OC)cc3c2-c2cc(F)cc(OC)c2)cc1 | -3% | -27% | nt | 2.9µM* | nt | ?
CCC(C)[C@H](NC(=O)c1cc2cc(Cl)ccc2n1C)C(=O)N1CCC(C(=O)O)CC1 (stereo partly specified) | -4% | 1% | -6 | 22% | 9 | 4%
COc1ccc2nc(NC(=O)CS(=O)(=O)c3ccc(C)cc3)sc2c1 | 14% | -7% | 6 | 0% | 4 | ?
COC(=O)c1ccc(/C=C/C(=O)c2cccc(OC)c2)cc1 | ? | 15% | 52* | -9% | 70* | 1%
CN(C)C1CN(Cc2cn(Cc3cccc(C(F)(F)F)c3)nn2)S(=O)(=O)C1 (stereo unspecified) | -6% | nt | nt | nt | nt | nt
CN(CC(=O)Nc1cccc(F)c1)C(=O)CCCNC(=O)c1ccc(Cl)cc1 | 0% | -3% | nt | 125% | nt | 132%
Cc1noc(C)c1COc1cccc(C(=O)Nc2ccc3c(c2)OCO3)c1 | -8% | -3% | 61* | -28% | 28* | 55%
O=C(Nc1ccc(OC(=O)c2cccs2)cc1)c1ccco1 | 33% | -12% | 54* | ? | 45* | 14%
O=C(Nc1nc2ccccc2s1)c1cc(-c2ccco2)nc2ccccc12 | ? | 6% | 60* | 41% | 50* | 35%
CN1CCCCC1c1ccc(-c2cccnc2)nc1 (stereo unspecified) | -10% | 2% | -9 | 2% | 16* | 6%
COc1ccccc1N1C(=O)S/C(=C\c2ccc(C)s2)C1=O | 6% | -6% | 28* | -27% | 22* | 30%
Cc1ccc(C)c(NC(=O)Cn2nnc(-c3ccc(N4CCOCC4)cc3)n2)c1 | -1% | -2% | -8 | 2% | -2 | 39%
c1ccn(-c2ccc(N3CCOCC3)cc2)c1 | -28% | 5% | 49* | 106% | 38* | ?
SMILES | AMA1-RON2 inh | SARS PLP yeast | Shiga toxin inh | Pf growth 96h | CHX counter | Pf growth 48h
CC(Oc1ccc(Cl)cc1Cl)C(=O)Nc1ccncc1 (stereo unspecified) | 0% | -21% | -18 | -5% | -7 | 10µM*
Cc1ccc(/C=N/NC(=O)c2cccnc2)s1 | 19% | 0% | 58* | ? | 18* | 16%
CCn1c(O)c(/C=N/n2cnnc2)sc1=S | 42% | 3% | 33 | -9% | -2 | 4%
COc1cccc(-c2noc(C3CCCN(C(=O)c4ccc(F)cc4F)C3)n2)c1 (stereo unspecified) | 3% | 0% | 31 | 270% | 1 | 11%
N#C/C(=C\c1ccccc1O)C(=O)Nc1ccccn1 | 17% | 0% | 82* | 20% | 21* | 46%
COc1ccccc1OC(=O)c1cc2ccccc2oc1=O | -10% | -7% | 18 | ? | 0 | -1%
CCc1c(C(=O)N2CCCN(C)CC2)csc1C | 19% | 3% | 11 | 58% | -3 | -3%
O=C(CN1CCCC1)N1c2ccccc2Sc2ccc(C(F)(F)F)cc21 | -6% | 10% | -1 | 2% | -4 | ?
O=C(c1cc2cc(Cl)ccc2[nH]1)N1CCN(Cc2ccc3c(c2)OCO3)CC1 | -7% | -8% | 8 | ? | 13* | ?
O=C(Nc1ccc(-n2nncc2-c2ccco2)cc1)c1cc2ccccc2oc1=O | ? | 0% | 28 | 12µM* | 17 | 3%
CN(C)CCSc1nnc(-c2ccccc2)o1 | -5% | 0% | 57* | ? | 39* | 84%
COCCNC(=O)C1(C)CCCN(C(=O)CCc2ccccc2)C1 (stereo unspecified) | -1% | nt | nt | nt | nt | nt
COc1ccc(-c2nc3ccccc3nc2-c2ccc(OC)cc2)cc1 | 62% | 6% | -2 | -36% | -4 | ?
COc1ccc(Br)cc1/C=N/NC(=O)CN1CCN(Cc2ccccc2)CC1 | -7% | 1% | 14 | 46% | -2 | 81%
COc1cc(C=C2C(=O)OC(C)(C)OC2=O)ccc1OCC(=O)Nc1ccccc1 | -3% | 0% | 95* | ? | 17* | 56%
COC(=O)C1CCc2c(ccc3c2CCCC3)C1=O (stereo unspecified) | 16% | nt | nt | nt | nt | nt
CCc1noc(C)c1C(=O)NNC(=O)c1ccc(N(CC)CC)cc1 | 18% | -1% | nt | ? | nt | ?
CCC(=O)Oc1ccc(/C(CC)=C(\CC)c2ccc(OC(=O)CC)cc2)cc1 | -2% | 2% | 6 | ? | -3 | ?
O=c1cc(-c2ccccc2)nc2nc[nH]n12 | -9% | 2% | -12 | 0.29µM* | -4 | nt
